# Compound activity: PubChem, National Center for Advancing Translational Sciences (NCATS)
# A selection: hits, their analogues and other compounds. The true share with any hit is near 18%.
# TDP1 cell noCPT: qHTS for Inhibitors of human tyrosyl-DNA phosphodiesterase 1 (TDP1): qHTS in cells in absence of CPT | 15% of 420,000 active | DT40 Tdp1-/- hTDP1 cells, no CPT, ATP luminescence, 48 h | Potency, µM (titrated, usually from 46.2 µM), for the others: at the highest dose activity change, negative = growth inhibition, actives largely listed as inhibitors | AID 686978, 2013; further: potency means the concentration at half of the fitted maximal effect; nearly all actives have a fitted effect of over 55% in size
#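 Compound effects on proliferation are scored in DT40 Tdp1-/-;hTDP1 cells in the absence of CPT. ATP levels (CellTiter-Glo luminescence) are recorded after a ≥48 hr, 37 °C incubation.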
# IL-1B inflam inh: blocks inflammasome-driven IL-1 beta release; THP-1 LPS/ATP IL-1B secretion, AlphaLISA, 16 h; active compounds read low; activity change, % at 57.5 µM; AID 743279; 4.7% of 360,000 active; in the data active means activity change below about -50%; inconclusive means mostly about -30% to -49%
#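 Secreted IL-1B measured by AlphaLISA bead assay after 16 h compound exposure of THP-1 cells; compounds (final up to 57.5 uM) added 1 h before LPS (250 ng/mL) and ATP (1.25 mM) stimulation; lower signal means less secretion.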
# LDHA inh: blocks human lactate dehydrogenase A; P00338; purified LDHA, NADH/diaphorase-resazurin fluorescence; active compounds read low; activity change, % (values are at about 110 or 230 µM); 0.15% of 480,000 active; AID 1347041; in the data active means activity change below about -30%; inconclusive means mostly about -25% to -30%;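 further: plate controls were DMSO wells for no effect and wells without enzyme for full effect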
#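 LDH5 2 nM; NADH 0.06 mM, pyruvate 0.2 mM; 200 mM Tris pH 7.4, EDTA, Tween-20; 5 min RT. Detection: diaphorase 0.133 mg/mL + resazurin 37 µM, fluorescence ex540/em590 at 0 and 20 min; normalized to enzyme-free and DMSO wells.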
# RORg inh: inhibitors of mouse ROR gamma transcriptional activity; P51450; Drosophila S2 Gal4-RORgamma UAS-luciferase reporter, 20 h; Potency, µM (titrated, usually from 53.6 µM), for inactives: at the top dose activity change, negative = inhibition, usual class: inhibitors; 5.4% of 310,000 active; AID 2551; further: potency means the concentration at half of the fitted maximal effect; nearly all actives have a fitted effect of over 60% in size
# Target sequence (P51450 whole entry, looked up, the tested form may be a part): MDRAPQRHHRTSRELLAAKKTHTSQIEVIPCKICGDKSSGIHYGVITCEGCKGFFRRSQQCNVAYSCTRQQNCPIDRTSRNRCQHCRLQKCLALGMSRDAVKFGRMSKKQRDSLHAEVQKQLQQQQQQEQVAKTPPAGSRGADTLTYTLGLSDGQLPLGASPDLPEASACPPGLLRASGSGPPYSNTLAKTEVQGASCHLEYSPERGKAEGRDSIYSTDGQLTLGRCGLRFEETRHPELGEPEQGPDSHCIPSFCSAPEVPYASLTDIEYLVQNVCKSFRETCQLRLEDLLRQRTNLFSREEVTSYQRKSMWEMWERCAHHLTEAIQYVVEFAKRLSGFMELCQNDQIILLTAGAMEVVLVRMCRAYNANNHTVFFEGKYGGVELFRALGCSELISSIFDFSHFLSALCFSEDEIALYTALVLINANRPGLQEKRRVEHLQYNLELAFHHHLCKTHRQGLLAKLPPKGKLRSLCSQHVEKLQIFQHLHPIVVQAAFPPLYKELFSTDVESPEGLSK
#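 Stable Schneider cell line, Gal4 DNA-binding domain fused to ROR gamma, UAS-luciferase. Cmpd 1 hr RT → CuSO4 700 uM final → 20 hr RT → luciferase reagent 10 min → luminescence.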
# DT40 TDP1 CPT: growth inhibition of DT40 Tdp1-/-;hTDP1 cells with camptothecin (screen for TDP1 inhibitors); 12% of 420,000 active; Potency, µM (top dose mostly 46.2 µM), inactives show top-dose activity change, negative = growth inhibition, most hits filed as inhibitors; chicken DT40 Tdp1-/-;hTDP1 cells + 20 nM CPT, ATP luminescence, 48 h; further: potency means the concentration at half of the fitted maximal effect; nearly all actives have a fitted effect of over 55% in size
#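 Cell growth measured by CellTiter-Glo luminescence after a minimum 48 h, 37 C compound exposure with 20 nM CPT in Tdp1-knockout DT40 cells stably expressing hTDP1, seeded 400/well; qHTS titration format.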
# Gal4-VP16 FLuc: counter-screen for ROR gamma inhibitors: Gal4-VP16 reporter; 3.5% of 310,000 active; Drosophila S2 Gal4-VP16 UAS-luciferase, luminescence, 20 h; Potency, µM (highest dose often 53.6 µM), for the others: at the highest dose activity, negative = inhibition, most hits filed as inhibitors;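 further: Gal4-VP16 expression switched on by copper sulfate through the metallothionein promoter; potency means the concentration at half of the fitted maximal effect; nearly all actives have a fitted effect of over 50% in size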
# * hit, by the source's call; ? = inconclusive; . = no result shown. Unless noted, the call rests on the fitted dose curve; in most records, active means well fitted curve in the direction sought with a large enough effect; inconclusive means small, poorly fitted or top-dose-only effect, or another doubt; inactive means no such curve, though single readings can be large; an effect the other way counts as inactive or inconclusive. Unless noted, on the % scale 0 is the no-effect control and ±100 the full control effect.
SMILES,TDP1 cell noCPT,IL-1B inflam inh,LDHA inh,RORg inh,DT40 TDP1 CPT,Gal4-VP16 FLuc
C[C@H](NC(=O)[C@@H]1Cc2ccccc2CN1C(=O)OC(C)(C)C)C(=O)Nc1ccc2c(c1)OCCO2,.,.,10,.,.,.
Cc1cccc(-n2c(C)cc(/C=N/n3cnnc3)c2C)c1,?,-12,4,?,23µM*,20µM*
CC1Cc2nc(SCC(=O)N3CCCc4ccccc43)n(C)c(=O)c2S1 (configuration not stated),13µM*,12,3,?,?,-21%
O=C(c1ccc(CS(=O)(=O)c2ccc(Br)cc2)o1)N1CCN(c2ccccn2)CC1,?,-12,-10,24%,-25%,-1%
CC1Cc2cc(S(=O)(=O)NCCC(=O)N(C)Cc3ccccc3)ccc2N1C(=O)C1CC1 (configuration not stated),?,-8,-3,-1%,?,-3%
Nc1nccnc1C(=O)NCCNc1ncc(C(F)(F)F)cc1Cl,.,.,4,.,.,.
O=C(NCc1ccco1)c1ccc(Cl)c(S(=O)(=O)N2CCc3ccccc32)c1,?,-51*,-7,?,?,-29%
Cc1occc1C(=O)N(C)CC1CCCN(CCc2ccc(Cl)cc2)C1 (configuration not stated),21µM*,-22,-5,.,?,.
Cc1cccc(NC(=O)c2cccc(C(=O)Nc3cccc(C)c3)n2)c1,-21%,37,-6,.,-19%,.
COc1ccccc1/C=C/c1cnccn1,?,.,3,.,-5%,.
CCOc1ccc(NC(=O)[C@H](Cc2ccccc2)N2Cc3ccccc3C2=O)cc1,-3%,.,-17,.,5%,.
CC(C)CCNC(=O)C(c1ccco1)N(Cc1cccs1)C(=O)Cn1nnc2ccccc21 (configuration not stated),?,-27,2,44%,26µM*,2%
O=c1c2ccccc2nc(/C=C/c2cccc(Br)c2)n1CCCO,13µM*,-85*,-11,35%,?,-3%
O=c1oc(/C=C/c2ccc([N+](=O)[O-])s2)nc2ccccc12,?,-62*,-6,.,?,.
COc1ccc(-c2nc3ccccc3n3c(-c4ccccc4)c4c(=O)n(C)c(=O)n(C)c4c23)cc1,-19%,.,-2,.,1%,.
O=C(/C=C/c1ccccc1[N+](=O)[O-])OCC(=O)N1CCN(c2ccccc2)CC1,?,3,-1,.,21µM*,.
Cc1c(Cl)ccc2sc(N3CCN(C(=O)C(C)C)CC3)nc12,6.5µM*,.,2,.,12µM*,.
Cc1ccc(-n2c(CNc3ccc(F)cc3)nnc2SCC(=O)NCc2ccco2)cc1,?,-23,-2,15%,16µM*,9%
CC(C)(C)OC(=O)COc1ccc2cc(-c3ccccc3)c(=O)oc2c1,.,.,4,.,.,.
O=C(Nc1ccccc1)N1CCN(c2ccccn2)CC1,-19%,-4,-6,13%,-10%,-4%
Cn1c(-c2ccccc2)cnc1NCc1cc(Cl)ccc1O,-15%,-55*,-13,32%,-6%,19%
O=C(Nc1nc(-c2cc3ccccc3oc2=O)cs1)c1ccc([N+](=O)[O-])cc1,.,.,8,.,.,.
CN(c1ccccc1)S(=O)(=O)c1cccc(C(=O)Nc2cccc(C(=O)NC3CC3)c2)c1,?,9,-9,.,?,.
